Results taken from the supplement of paper PMC9694430.

Each molecule was assayed on LOC_OS01G51400-cb002 (assay: thermal shift delta Tm vs DMSO control; higher = stronger stabilization (binding)). Conditions: 12.5 µM; protein concentration 2 µM.
Method in brief: (§1)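 Compounds dissolved in DMSO were added to purified rice kinase domain constructs, which had been expressed in E. coli, for differential scanning fluorimetry. Each well held 19.5 μl of 2 μM kinase in 100 mM potassium phosphate pH 7.5, 150 mM NaCl, 10% glycerol and 5 × SYPRO Orange. Fluorescence was followed from 25°C to 95°C at a rate of 0.05°C/s. Shifts in Boltzmann-fitted melting temperature are triplicate means relative to DMSO-only protein.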

Structure (SMILES) | thermal shift delta Tm [°C]
Oc1c2ccccc2c2c3c(cccc13)N=N2 | 0.42
CSc1cccc(Nc2ncc3cc(-c4c(Cl)cccc4Cl)c(=O)n(C)c3n2)c1 | 0.18
COc1cc(Nc2ncc(F)c(Nc3ccc4c(n3)NC(=O)C(C)(C)O4)n2)cc(OC)c1OC [R406 (free base)] | 0.55
Cc1cn(-c2cc(NC(=O)c3ccc(C)c(Nc4nccc(-c5cnccn5)n4)c3)cc(C(F)(F)F)c2)cn1 [Radotinib] | 0.16
CN1CCN(Cc2ccc(-c3cnc4[nH]cc(-c5ccc6[nH]ccc6c5)c4c3)cc2)CC1 | 0.11
CONC(=O)c1ccccc1Nc1cc(Nc2cc(C)nn2C(C)C)ncc1Cl | 0.4
CNC(=O)c1cc(Oc2ccc(NC(=O)Nc3ccc(Cl)c(C(F)(F)F)c3)c(F)c2)ccn1 [Regorafenib (BAY 73-4506)] | 0.2
c1cc(-c2cnn3cc(-c4ccc(OCCN5CCCCC5)cc4)cnc23)ccn1 [Dorsomorphin 2HCl] | 0.21
CCCCCCCCCC(=O)CC(O)S(=O)(=O)O (centres undefined) [Sodium Houttuyfonate] | 0.12
CC(C)[C@H](CO)Nc1nc(Nc2cccc(Cl)c2)c2ncn(C(C)C)c2n1 [Purvalanol A] | 0.45
COc1ccc(Cl)c(Nc2nc3ccccc3nc2NS(=O)(=O)c2cccc(NC(=O)C(C)(C)N)c2)c1 [Pilaralisib (XL147)] | 1.3
CC(C)Oc1ccc(-c2nn([C@@H](C)c3oc4ccc(F)cc4c(=O)c3-c3cccc(F)c3)c3ncnc(N)c23)cc1F | 0.32
O=C(/C=C/c1ccc2ccccc2n1)c1ccncc1 | 0.46
CC(C)(O)CC(=O)NCCn1ccc2ncnc(Nc3ccc(Oc4cccc(C(F)(F)F)c4)c(Cl)c3)c21 | 1.72
CCOC(=O)c1cnc2ccc(-c3cncc(NS(=O)(=O)c4ccccc4)c3)cn12 | 0.6
N#Cc1c(NC(=O)c2cccc3ccccc23)sc2c1CCCC2 [JNK Inhibitor IX] | 0.19
CN(C)Cc1cccc(N=C(c2ccccc2)c2c(O)[nH]c3cc(C(=O)N(C)C)ccc23)c1 | 0.16
O=c1c(-c2ccc(O)cc2)coc2cc(O)cc(O)c12 [Genistein] | 0.12
CCn1c2ccccc2c2cc(Nc3ccnc(NCCCN4CCOCC4)n3)ccc21 | 0.13

Structure (SMILES) | thermal shift delta Tm [°C]
N#CC(=C(/N)Sc1ccccc1N)/C(C#N)=C(\N)Sc1ccccc1N | 0.39
CCN(CC)CCCC(C)Nc1nc(C)cc(Nc2ccc3nc(C)cc(N)c3c2)n1 (centres undefined) | 0.05
c1cn2cc(-c3ccc4cn[nH]c4c3)nc(Nc3ccc(N4CCOCC4)cc3)c2n1 [Entospletinib (GS-9973)] | -0.11
C[C@H]1CNC(=O)c2cnn3ccc(nc23)N[C@H](C)c2cc(F)ccc2O1 | 0.22
CC(C)c1cnn2c(NCc3ccccc3)cc(NCCCCCCN)nc12 | -0.21
C=CC(=O)Nc1cccc(Nc2nc(Nc3ccc(NC4CN(CCF)C4)cc3OC)ncc2C(F)(F)F)c1 | 0.35
CNC(=O)CN1CCC(Oc2cc3c(Nc4cccc(Cl)c4F)ncnc3cc2OC)CC1 [Sapitinib (AZD8931)] | -0.05
C=CC(=O)Nc1cccc(Nc2nc(Nc3ccc(N4CCN(C(C)=O)CC4)cc3OC)ncc2C(F)(F)F)c1 [Rociletinib (CO-1686, AVL-301)] | 0.49
O=C(c1ccc(/C=C/c2n[nH]c3ccccc23)cc1)N1CCNCC1 | 1.16
Cc1ccc(NC(=O)c2ccc(CN3CCN(C)CC3)cc2)cc1Nc1nc(-c2cccnc2)cs1 [Masitinib (AB1010)] | -0.06
N#Cc1c(O)c2c(-c3ccc(-c4ccccc4O)cc3)csc2[nH]c1=O | 0.44
CN1CC[C@H](c2c(O)cc(O)c3c(=O)cc(-c4ccccc4Cl)oc23)[C@H](O)C1 [Flavopiridol (Alvocidib)] | -0.2
Cc1cnc(Nc2ccc(OCCN3CCCC3)cc2)nc1Nc1cccc(S(=O)(=O)NC(C)(C)C)c1 | 0.43
C[C@@H](Oc1ccc2[nH]nc(/C=C/c3cnn(CCO)c3)c2c1)c1c(Cl)cncc1Cl | 0.89
Nc1cccc(-c2cc3c(Oc4cccc(O)c4)ncnc3[nH]2)c1 | 0.45
CN1CCC(COc2cnc(-c3cccc(Cn4nc(-c5cccc(C#N)c5)ccc4=O)c3)nc2)CC1 | 0.24
C[C@H](Nc1ncnc2nc[nH]c12)c1cc2cccc(Cl)c2c(=O)n1-c1ccccc1 [Duvelisib (IPI-145, INK1197)] | 0.38
CCCCNc1ncc(C(=O)NCc2ccc(-n3ccnc3)cc2)c(NC2CCC(O)CC2)n1 (centres undefined) | 0.43

Each molecule was assayed on T1, LOC_OS01G52050-cb004 in the same assay as above. Conditions: 12.5 µM; protein concentration 2 µM.
T1 sequence (whole entry): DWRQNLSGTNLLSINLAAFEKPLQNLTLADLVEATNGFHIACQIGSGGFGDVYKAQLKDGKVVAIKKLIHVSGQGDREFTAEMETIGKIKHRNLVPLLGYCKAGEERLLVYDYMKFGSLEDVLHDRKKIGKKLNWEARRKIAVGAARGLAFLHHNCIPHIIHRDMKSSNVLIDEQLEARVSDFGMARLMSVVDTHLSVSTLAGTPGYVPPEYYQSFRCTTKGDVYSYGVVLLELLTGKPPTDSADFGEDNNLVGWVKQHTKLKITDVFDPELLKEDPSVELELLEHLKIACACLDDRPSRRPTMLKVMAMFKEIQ
Method in brief: as §1

Structure (SMILES) | thermal shift delta Tm [°C]
Oc1c2ccccc2c2c3c(cccc13)N=N2 | 7.57
CSc1cccc(Nc2ncc3cc(-c4c(Cl)cccc4Cl)c(=O)n(C)c3n2)c1 | 0.18
COc1cc(Nc2ncc(F)c(Nc3ccc4c(n3)NC(=O)C(C)(C)O4)n2)cc(OC)c1OC [R406 (free base)] | 8.56
Cc1cn(-c2cc(NC(=O)c3ccc(C)c(Nc4nccc(-c5cnccn5)n4)c3)cc(C(F)(F)F)c2)cn1 [Radotinib] | 0.51
CN1CCN(Cc2ccc(-c3cnc4[nH]cc(-c5ccc6[nH]ccc6c5)c4c3)cc2)CC1 | 9.93
CONC(=O)c1ccccc1Nc1cc(Nc2cc(C)nn2C(C)C)ncc1Cl | 3.96
CNC(=O)c1cc(Oc2ccc(NC(=O)Nc3ccc(Cl)c(C(F)(F)F)c3)c(F)c2)ccn1 [Regorafenib (BAY 73-4506)] | 0.67
c1cc(-c2cnn3cc(-c4ccc(OCCN5CCCCC5)cc4)cnc23)ccn1 [Dorsomorphin 2HCl] | 6.74
CCCCCCCCCC(=O)CC(O)S(=O)(=O)O (centres undefined) [Sodium Houttuyfonate] | 0.07
CC(C)[C@H](CO)Nc1nc(Nc2cccc(Cl)c2)c2ncn(C(C)C)c2n1 [Purvalanol A] | 5
COc1ccc(Cl)c(Nc2nc3ccccc3nc2NS(=O)(=O)c2cccc(NC(=O)C(C)(C)N)c2)c1 [Pilaralisib (XL147)] | 4.64
CC(C)Oc1ccc(-c2nn([C@@H](C)c3oc4ccc(F)cc4c(=O)c3-c3cccc(F)c3)c3ncnc(N)c23)cc1F | 0.73
O=C(/C=C/c1ccc2ccccc2n1)c1ccncc1 | -0.48
CC(C)(O)CC(=O)NCCn1ccc2ncnc(Nc3ccc(Oc4cccc(C(F)(F)F)c4)c(Cl)c3)c21 | 4.47
CCOC(=O)c1cnc2ccc(-c3cncc(NS(=O)(=O)c4ccccc4)c3)cn12 | 0.54
N#Cc1c(NC(=O)c2cccc3ccccc23)sc2c1CCCC2 [JNK Inhibitor IX] | -0.13
CN(C)Cc1cccc(N=C(c2ccccc2)c2c(O)[nH]c3cc(C(=O)N(C)C)ccc23)c1 | 0.77
O=c1c(-c2ccc(O)cc2)coc2cc(O)cc(O)c12 [Genistein] | 1.14
CCn1c2ccccc2c2cc(Nc3ccnc(NCCCN4CCOCC4)n3)ccc21 | 0.07

Structure (SMILES) | thermal shift delta Tm [°C]
N#CC(=C(/N)Sc1ccccc1N)/C(C#N)=C(\N)Sc1ccccc1N | 2.41
CCN(CC)CCCC(C)Nc1nc(C)cc(Nc2ccc3nc(C)cc(N)c3c2)n1 (centres undefined) | 0.12
c1cn2cc(-c3ccc4cn[nH]c4c3)nc(Nc3ccc(N4CCOCC4)cc3)c2n1 [Entospletinib (GS-9973)] | 3.88
C[C@H]1CNC(=O)c2cnn3ccc(nc23)N[C@H](C)c2cc(F)ccc2O1 | 4.57
CC(C)c1cnn2c(NCc3ccccc3)cc(NCCCCCCN)nc12 | 0.18
C=CC(=O)Nc1cccc(Nc2nc(Nc3ccc(NC4CN(CCF)C4)cc3OC)ncc2C(F)(F)F)c1 | 0.31
CNC(=O)CN1CCC(Oc2cc3c(Nc4cccc(Cl)c4F)ncnc3cc2OC)CC1 [Sapitinib (AZD8931)] | 0.01
C=CC(=O)Nc1cccc(Nc2nc(Nc3ccc(N4CCN(C(C)=O)CC4)cc3OC)ncc2C(F)(F)F)c1 [Rociletinib (CO-1686, AVL-301)] | 0.58
O=C(c1ccc(/C=C/c2n[nH]c3ccccc23)cc1)N1CCNCC1 | 7.26
Cc1ccc(NC(=O)c2ccc(CN3CCN(C)CC3)cc2)cc1Nc1nc(-c2cccnc2)cs1 [Masitinib (AB1010)] | -0.18
N#Cc1c(O)c2c(-c3ccc(-c4ccccc4O)cc3)csc2[nH]c1=O | 0.93
CN1CC[C@H](c2c(O)cc(O)c3c(=O)cc(-c4ccccc4Cl)oc23)[C@H](O)C1 [Flavopiridol (Alvocidib)] | 0.8
Cc1cnc(Nc2ccc(OCCN3CCCC3)cc2)nc1Nc1cccc(S(=O)(=O)NC(C)(C)C)c1 | 2.51
C[C@@H](Oc1ccc2[nH]nc(/C=C/c3cnn(CCO)c3)c2c1)c1c(Cl)cncc1Cl | 11.2
Nc1cccc(-c2cc3c(Oc4cccc(O)c4)ncnc3[nH]2)c1 | 2.13
CN1CCC(COc2cnc(-c3cccc(Cn4nc(-c5cccc(C#N)c5)ccc4=O)c3)nc2)CC1 | 0.04
C[C@H](Nc1ncnc2nc[nH]c12)c1cc2cccc(Cl)c2c(=O)n1-c1ccccc1 [Duvelisib (IPI-145, INK1197)] | 0.47
CCCCNc1ncc(C(=O)NCc2ccc(-n3ccnc3)cc2)c(NC2CCC(O)CC2)n1 (centres undefined) | 7.56
